Holding throughout (test): NCI-60 one-dose screen, 48 h (100 = growth as untreated, 0 = no growth, -100 = all killed)
What all share (settings): 10 µM unless noted

In assay [1] the test system is EKVX NSCLC.
Assay [2] has as its system SN12C renal.
For assay [3], the system named is UO-31 renal.
The test system of assay [4] is TK-10 renal.
For assay [5], the system named is ACHN renal.
For assay [6], the system named is CAKI-1 renal.
For assay [7], the system named is A498 renal.
The test system of assay [8] is CCRF-CEM leukemia.
Assay [9] concerns MOLT-4 leukemia.
The test system of assay [10] is SR leukemia.
The subject of assay [11] is RPMI-8226 leukemia.
Assay [12] has as its system OVCAR-8 ovarian.
Assay [13] relates to OVCAR-5 ovarian.
For assay [14], the system named is OVCAR-4 ovarian.
The subject of assay [15] is SK-OV-3 ovarian.
Assay [16] has as its system IGROV1 ovarian.
The subject of assay [17] is OVCAR-3 ovarian.
Assay [18] concerns HS 578T breast.
In assay [19] the test system is NCI/ADR-RES ovarian.
Assay [20] relates to T-47D breast.

This passage reports growth results from PubChem BioAssay (NCI).

SMILES strings stand for the structures. The panel holds about 83,000 compounds, 20% with a hit somewhere; the sample as a whole holds those more often.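 Treatment: one concentration, 48 hours, 96-well format. Scoring: percent growth, with anything below 10 considered active.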 A number with no mark means an inactive call. Active and inactive are the calls of the source.

In the case of `Fc1ccc(-c2nc(C(Cl)Cl)nc3cc(-c4ccccc4)nn23)cc1`, the growth in assay [1] was 0.294% (active); in assay [2], 42.5%; in [3] it was 40.9%; in assay [4], 30.3%; in [5], -52.3% (active); in assay [6], -21.4% (active). Also, the growth in assay [7] is -42.7% (active); in assay [8] it was 29.9%; in [9], 6.63% (active); in assay [10], 0.553% (active); in assay [11], 8.68% (active); in assay [12] it was -0.748% (active). Besides, the growth in assay [13] was -12.3% (active); in assay [14], -18.6% (active); in [15] it was -28.9% (active); in assay [16] it was 20.4%; in assay [17] it was -28.1% (active); in assay [18], -7.41% (active). Moreover, the figures for the growth in [19] and in [20] were 17.8% and 44.3%, respectively.

For the compound `CS(=O)(=O)c1ccc(-n2cc(/C=C/C(=O)c3ccc(NC(=O)CO[N+](=O)[O-])cc3)c(-c3ccc(Cl)cc3)n2)cc1`, the growth is 90.5% in [1]; 88% in assay [2]; 115% in [3]; 111% in [4]; 88.5% in assay [5]; 109% in [6]. The growth was 117% in assay [7]; 107% in assay [8]; 119% in [9]; 113% in assay [10]; 108% in assay [11]; 92.5% in [12]. In addition, the growth in assay [13] was 97.7%; in assay [14] it was 114%; in [15] it was 89.7%; in [16] it was 94.4%; in assay [17], 111%; in assay [18], 83.6%. Also, the growth is 94.4% in assay [19] and 104% in assay [20].

For `NS(=O)(=O)c1ccc(Nc2nc(SCC(=O)c3ccc(Cl)cc3)nc3ccccc23)cc1`, the growth in [1] was 90.6%; in assay [2] it was 88.1%; in assay [3], 82.3%; in [4] it was 153%; in [5], 89%; in assay [6], 74.5%. The growth in assay [7] was 74.8%; in assay [8], 92.4%; in [9], 91.3%; in [10], 79.6%; in assay [11], 83.6%; in assay [12], 95.6%. In addition, the growth in [13] is 100%; in [14] it was 91.3%; in assay [15], 110%; in assay [16] it was 82.8%; in assay [17] it was 102%; in assay [18], 92.2%. Moreover, the growth in assay [19] was 105%; in [20] it was 77.6%.

For the compound `Nc1cc(-c2c[nH]c3ccccc23)nc2cc(-c3c[nH]c4ccccc34)nn12`, the growth in assay [1] is 74.5%; in [2], 73%; in assay [3] it was 44.2%; in [4], 89.4%; in [5], 51.6%; in assay [6], 59.4%. Moreover, the growth in assay [7] was 42.3%; in [8], 45.4%; in [9], 34%; in [10] it was 14%; in assay [11] it was 35.9%; in assay [12], 64.3%. Moreover, the growth in assay [13] was 51%; in assay [14] it was 65.1%; in assay [15] it was 139%; in assay [16] it was 57.2%; in assay [17] it was 92.4%; in [18], 81.1%. Further, the growth in assay [19] is 59%; in assay [20], 68.7%.

As for `O=C(CSc1nccc(=O)[nH]1)Nc1ccc(-c2nc3ccccc3[nH]2)cc1`, the growth in [1] is 111%; in assay [2] it was 103%; in assay [3] it was 108%; in [4] it was 116%; in assay [5], 101%; in assay [6] it was 112%. Also, the growth was 116% in assay [7]; 101% in assay [8]; 111% in [9]; 117% in assay [10]; 109% in assay [11]; 103% in [12]. In addition, the growth is 109% in assay [13]; 112% in assay [14]; 103% in [15]; 102% in [16]; 123% in assay [17]; 119% in assay [18]. In addition, the values for the growth in [19] and in [20] were 111% and 106%, respectively.

Take `COc1ccc(-c2nc3ccc(-c4nnc(SCC(=O)Nc5ccc(C(=O)/C=C/c6ccc(Cl)cc6)cc5)o4)cc3[nH]2)cc1OC`: the growth is 91.9% in [1]; 94.9% in assay [2]; 87% in assay [3]; 134% in assay [4]; 94.3% in assay [5]; 100% in assay [6]. Further, the growth in assay [7] is 100%; in [8], 100%; in assay [9] it was 75.8%; in [10], 73%; in assay [11] it was 75.5%; in assay [12], 106%. Besides, the growth was 95.2% in assay [13]; 108% in assay [14]; 111% in assay [15]; 91.9% in assay [16]; 116% in assay [17]; 96% in [18]. The growth is 108% in [19] and 89.4% in assay [20].

`CCOc1ccc([C@H]2C(C(=O)c3ccc(Cl)cc3)C3(N[C@@H]2c2ccccc2)C(=O)Nc2ccc(Br)cc23)cc1` (stereo not given in full): the growth in assay [1] is 33.6%; in [2], 6.51% (active); in assay [3], 32.7%; in assay [4] it was 53.4%; in assay [5] it was 10.7%; in [6], 31.8%. The growth was 46.7% in assay [7]; 34.9% in [8]; 2.38% (active) in assay [9]; -24% (active) in assay [10]; 23.5% in assay [11]; 38% in [12]. The growth is 51.2% in assay [13]; 45.5% in assay [14]; 58.6% in [15]; 13.5% in assay [16]; -29.5% (active) in assay [17]; 46.1% in assay [18]. The growth is 64.7% in assay [19] and 31.4% in [20].

With `Fc1ccc(-c2cc3nc(C(Cl)Cl)nc(-c4ccccc4)n3n2)cc1`, the growth in [1] is 1.49% (active); in assay [2] it was 52%; in assay [3] it was 3.9% (active); in assay [4], -23.9% (active); in assay [5], -27.2% (active); in [6], -17.5% (active). For the same compound, the growth in assay [7] is -59.9% (active); in [8], 55.7%; in [9], 23.6%; in assay [10], 3.78% (active); in assay [11], -16.1% (active); in assay [12] it was 8.61% (active). Also, the growth is -20.3% (active) in assay [13]; -16.9% (active) in assay [14]; -18.6% (active) in assay [15]; 46.5% in assay [16]; -43.1% (active) in assay [17]; -18% (active) in assay [18]. Moreover, the growth in assay [19] was 10.6%; in assay [20] it was 22.1%.
